Assay results taken from the supplement of paper PMC10849652.
Targets with a hit are over-represented here; the source holds about 7,900 in all. About 0.6% of all pairs of compound and target were hits.

What was measured:
Experiment in all cases: log2 fold change, soluble protein after heating vs DMSO (PISA); higher = thermal stabilisation; K562 cells, 10 uM, 30 min; active = over 0.2 and 3.5 SD of the protein, either way, in both replicates (recomputed)
[1] = compound: C1=CC=C(C=C1)[C@H](COC2=CC3=C(C=C2)NC(=O)N3)NC(=O)C4=CC=CN(C4=O)CC5=CC(=C(C=C5)F)F
Summary of the method: (§1)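 Thermal stability values are relative to control samples and come from duplicates. They are expressed as log2 fold changes. For measurement, K562 cells (2×10^6 cells/mL) received 10 μM compound for 30 min, and aliquots were heated for 3 min over 48°C-58°C, pooled, and extracted at 4°C in PBS with 0.5% NP-40. Soluble protein, the supernatant after 21,000xg for 90 min, was quantified by TMTpro 16plex LC-MS/MS with equalised channel sums.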

[2] = compound: CC1=C(SC2=C1C(=N[C@H](C3=NN=C(N32)C)CC(=O)N)C4=CC=C(C=C4)Cl)C
Summary of the method: as §1

[3] = compound: CC1=C2C(=CC=C1)N=C(N(C2=O)C3=CC=CC=C3C)CN4C=NC5=C(N=CN=C54)N
Summary of the method: as §1

[4] = compound: Cc1sc2c(c1C)C(c1ccc(Cl)cc1)=N[C@@H](CC(=O)OC(C)(C)C)c1nnc(C)n1-2
Summary of the method: as §1

[5] = compound: c1ccc([C@@H]2C[C@H]2NC2CCNCC2)cc1
Summary of the method: as §1

Measured: log2 fold change

ELOVL5 isoform 2 (UniProt Q9NYP7)
Chain of UniProt Q9NYP7 (Q9NYP7 whole entry, looked up): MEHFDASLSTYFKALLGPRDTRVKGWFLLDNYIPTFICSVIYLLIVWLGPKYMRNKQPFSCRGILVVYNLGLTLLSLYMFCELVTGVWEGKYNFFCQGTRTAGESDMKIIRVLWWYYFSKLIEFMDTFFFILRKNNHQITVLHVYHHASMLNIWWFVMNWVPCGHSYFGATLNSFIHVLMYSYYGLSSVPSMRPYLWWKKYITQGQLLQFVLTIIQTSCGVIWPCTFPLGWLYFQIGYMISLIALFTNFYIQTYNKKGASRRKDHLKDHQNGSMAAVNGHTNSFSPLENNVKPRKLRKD
inactive: [1] -0.056 | [2] 0.021 | [3] 0.016 | [4] -0.074 | [5] 0.033

EEF1A1 (UniProt P68104)
Chain of UniProt P68104 (P68104 whole entry, looked up): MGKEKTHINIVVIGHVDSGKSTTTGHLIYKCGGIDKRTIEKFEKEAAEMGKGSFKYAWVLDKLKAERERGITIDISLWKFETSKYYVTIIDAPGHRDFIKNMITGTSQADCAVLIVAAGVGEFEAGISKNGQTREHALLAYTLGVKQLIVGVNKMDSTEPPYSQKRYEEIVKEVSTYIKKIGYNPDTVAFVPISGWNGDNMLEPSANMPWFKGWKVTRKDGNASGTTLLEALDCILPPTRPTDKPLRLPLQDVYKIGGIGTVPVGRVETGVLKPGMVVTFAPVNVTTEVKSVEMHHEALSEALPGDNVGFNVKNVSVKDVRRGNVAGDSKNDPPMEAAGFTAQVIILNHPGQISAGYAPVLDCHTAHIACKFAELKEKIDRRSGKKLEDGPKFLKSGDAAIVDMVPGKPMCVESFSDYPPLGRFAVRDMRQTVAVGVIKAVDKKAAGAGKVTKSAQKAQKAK
inactive: [1] 0.112 | [2] 0.212 | [3] -0.097 | [4] 0.125 | [5] -0.471

DHX40 (UniProt Q8IX18)
inactive: [1] 0.026 | [2] 0.101 | [3] 0.072 | [4] 0.093 | [5] -0.022

CTSA (UniProt P10619)
Chain of UniProt P10619 (P10619 whole entry, looked up): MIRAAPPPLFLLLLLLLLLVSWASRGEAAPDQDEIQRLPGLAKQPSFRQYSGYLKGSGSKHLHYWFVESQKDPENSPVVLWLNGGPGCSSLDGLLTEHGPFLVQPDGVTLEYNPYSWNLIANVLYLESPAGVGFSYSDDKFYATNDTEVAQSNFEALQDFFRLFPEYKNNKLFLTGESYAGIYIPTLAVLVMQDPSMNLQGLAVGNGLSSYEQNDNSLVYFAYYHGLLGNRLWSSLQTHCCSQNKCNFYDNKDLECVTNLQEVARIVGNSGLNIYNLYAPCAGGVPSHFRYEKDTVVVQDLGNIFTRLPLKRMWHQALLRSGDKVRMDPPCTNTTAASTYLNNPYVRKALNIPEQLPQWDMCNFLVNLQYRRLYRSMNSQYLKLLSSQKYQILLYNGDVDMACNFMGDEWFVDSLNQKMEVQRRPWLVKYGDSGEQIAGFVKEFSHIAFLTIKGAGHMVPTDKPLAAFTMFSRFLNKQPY
inactive: [1] 0.004 | [2] -0.063 | [3] -0.034 | [4] -0.018 | [5] 0.03

DAB2 (UniProt P98082)
Chain of UniProt P98082 (P98082 whole entry, looked up): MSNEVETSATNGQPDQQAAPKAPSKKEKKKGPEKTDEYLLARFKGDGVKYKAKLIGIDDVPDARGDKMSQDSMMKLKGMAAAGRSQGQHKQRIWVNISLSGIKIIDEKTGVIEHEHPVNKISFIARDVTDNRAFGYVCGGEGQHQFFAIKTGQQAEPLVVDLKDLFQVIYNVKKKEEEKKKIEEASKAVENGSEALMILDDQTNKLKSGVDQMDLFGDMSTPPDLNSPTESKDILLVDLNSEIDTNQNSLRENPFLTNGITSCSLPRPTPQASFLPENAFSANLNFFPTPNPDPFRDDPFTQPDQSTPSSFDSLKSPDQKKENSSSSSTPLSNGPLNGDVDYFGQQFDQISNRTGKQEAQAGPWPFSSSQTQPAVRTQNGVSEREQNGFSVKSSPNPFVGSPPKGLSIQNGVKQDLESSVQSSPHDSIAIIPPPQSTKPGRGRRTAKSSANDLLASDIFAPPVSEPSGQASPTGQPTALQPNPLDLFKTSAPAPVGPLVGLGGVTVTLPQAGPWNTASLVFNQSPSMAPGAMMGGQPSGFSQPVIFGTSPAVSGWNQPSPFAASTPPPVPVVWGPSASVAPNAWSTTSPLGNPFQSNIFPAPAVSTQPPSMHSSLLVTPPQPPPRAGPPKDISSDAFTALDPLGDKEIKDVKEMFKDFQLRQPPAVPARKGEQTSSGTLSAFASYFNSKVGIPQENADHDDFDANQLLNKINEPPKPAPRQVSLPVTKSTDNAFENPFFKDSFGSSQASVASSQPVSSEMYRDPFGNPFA
inactive: [1] -0.039 | [2] 0.051 | [3] 0.1 | [4] 0.121 | [5] 0.094

DIP2A (UniProt Q14689)
Chain of UniProt Q14689 (Q14689 whole entry, looked up): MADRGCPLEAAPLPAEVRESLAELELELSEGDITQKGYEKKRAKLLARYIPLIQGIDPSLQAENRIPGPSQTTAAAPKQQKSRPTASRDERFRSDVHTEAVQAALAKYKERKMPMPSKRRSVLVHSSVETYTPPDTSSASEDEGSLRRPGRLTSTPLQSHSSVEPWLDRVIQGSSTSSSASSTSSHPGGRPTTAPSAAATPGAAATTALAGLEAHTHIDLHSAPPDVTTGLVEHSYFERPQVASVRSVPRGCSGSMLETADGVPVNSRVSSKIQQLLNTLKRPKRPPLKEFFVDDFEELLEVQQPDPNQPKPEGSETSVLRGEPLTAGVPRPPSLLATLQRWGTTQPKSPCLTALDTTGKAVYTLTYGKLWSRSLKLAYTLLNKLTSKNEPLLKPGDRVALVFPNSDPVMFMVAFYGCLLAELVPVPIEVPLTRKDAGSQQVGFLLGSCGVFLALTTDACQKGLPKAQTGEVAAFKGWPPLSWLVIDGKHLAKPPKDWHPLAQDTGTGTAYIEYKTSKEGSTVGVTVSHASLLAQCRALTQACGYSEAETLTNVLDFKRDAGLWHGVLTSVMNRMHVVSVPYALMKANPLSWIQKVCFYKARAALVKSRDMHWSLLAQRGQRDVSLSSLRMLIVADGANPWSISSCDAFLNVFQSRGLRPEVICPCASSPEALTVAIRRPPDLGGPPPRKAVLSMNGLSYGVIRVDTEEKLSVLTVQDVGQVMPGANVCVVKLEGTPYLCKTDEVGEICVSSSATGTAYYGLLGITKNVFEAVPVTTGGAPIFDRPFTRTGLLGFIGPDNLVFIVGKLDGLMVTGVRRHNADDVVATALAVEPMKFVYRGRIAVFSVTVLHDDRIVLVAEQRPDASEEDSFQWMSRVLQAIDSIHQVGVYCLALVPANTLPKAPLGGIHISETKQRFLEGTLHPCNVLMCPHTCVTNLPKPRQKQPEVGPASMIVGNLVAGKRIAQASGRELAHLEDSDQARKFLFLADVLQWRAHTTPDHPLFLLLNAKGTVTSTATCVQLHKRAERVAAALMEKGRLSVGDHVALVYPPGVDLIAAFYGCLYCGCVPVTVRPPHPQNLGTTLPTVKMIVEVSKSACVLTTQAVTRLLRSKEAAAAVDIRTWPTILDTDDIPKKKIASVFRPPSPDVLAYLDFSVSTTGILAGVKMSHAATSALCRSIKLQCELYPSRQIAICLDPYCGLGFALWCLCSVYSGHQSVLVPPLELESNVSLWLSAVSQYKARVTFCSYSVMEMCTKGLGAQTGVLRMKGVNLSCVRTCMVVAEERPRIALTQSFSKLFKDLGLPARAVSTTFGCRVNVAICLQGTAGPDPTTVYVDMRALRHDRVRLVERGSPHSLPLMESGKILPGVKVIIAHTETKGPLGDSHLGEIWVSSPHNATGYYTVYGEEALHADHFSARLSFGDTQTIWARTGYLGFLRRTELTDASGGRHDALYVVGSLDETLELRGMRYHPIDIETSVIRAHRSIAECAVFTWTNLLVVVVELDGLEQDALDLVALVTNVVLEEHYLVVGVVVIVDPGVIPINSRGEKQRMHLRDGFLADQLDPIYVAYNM
inactive: [1] -0.03 | [2] 0.042 | [3] -0.149 | [4] 0.019 | [5] -0.078

ERCC6 (UniProt Q03468)
Chain of UniProt Q03468 (Q03468 whole entry, looked up): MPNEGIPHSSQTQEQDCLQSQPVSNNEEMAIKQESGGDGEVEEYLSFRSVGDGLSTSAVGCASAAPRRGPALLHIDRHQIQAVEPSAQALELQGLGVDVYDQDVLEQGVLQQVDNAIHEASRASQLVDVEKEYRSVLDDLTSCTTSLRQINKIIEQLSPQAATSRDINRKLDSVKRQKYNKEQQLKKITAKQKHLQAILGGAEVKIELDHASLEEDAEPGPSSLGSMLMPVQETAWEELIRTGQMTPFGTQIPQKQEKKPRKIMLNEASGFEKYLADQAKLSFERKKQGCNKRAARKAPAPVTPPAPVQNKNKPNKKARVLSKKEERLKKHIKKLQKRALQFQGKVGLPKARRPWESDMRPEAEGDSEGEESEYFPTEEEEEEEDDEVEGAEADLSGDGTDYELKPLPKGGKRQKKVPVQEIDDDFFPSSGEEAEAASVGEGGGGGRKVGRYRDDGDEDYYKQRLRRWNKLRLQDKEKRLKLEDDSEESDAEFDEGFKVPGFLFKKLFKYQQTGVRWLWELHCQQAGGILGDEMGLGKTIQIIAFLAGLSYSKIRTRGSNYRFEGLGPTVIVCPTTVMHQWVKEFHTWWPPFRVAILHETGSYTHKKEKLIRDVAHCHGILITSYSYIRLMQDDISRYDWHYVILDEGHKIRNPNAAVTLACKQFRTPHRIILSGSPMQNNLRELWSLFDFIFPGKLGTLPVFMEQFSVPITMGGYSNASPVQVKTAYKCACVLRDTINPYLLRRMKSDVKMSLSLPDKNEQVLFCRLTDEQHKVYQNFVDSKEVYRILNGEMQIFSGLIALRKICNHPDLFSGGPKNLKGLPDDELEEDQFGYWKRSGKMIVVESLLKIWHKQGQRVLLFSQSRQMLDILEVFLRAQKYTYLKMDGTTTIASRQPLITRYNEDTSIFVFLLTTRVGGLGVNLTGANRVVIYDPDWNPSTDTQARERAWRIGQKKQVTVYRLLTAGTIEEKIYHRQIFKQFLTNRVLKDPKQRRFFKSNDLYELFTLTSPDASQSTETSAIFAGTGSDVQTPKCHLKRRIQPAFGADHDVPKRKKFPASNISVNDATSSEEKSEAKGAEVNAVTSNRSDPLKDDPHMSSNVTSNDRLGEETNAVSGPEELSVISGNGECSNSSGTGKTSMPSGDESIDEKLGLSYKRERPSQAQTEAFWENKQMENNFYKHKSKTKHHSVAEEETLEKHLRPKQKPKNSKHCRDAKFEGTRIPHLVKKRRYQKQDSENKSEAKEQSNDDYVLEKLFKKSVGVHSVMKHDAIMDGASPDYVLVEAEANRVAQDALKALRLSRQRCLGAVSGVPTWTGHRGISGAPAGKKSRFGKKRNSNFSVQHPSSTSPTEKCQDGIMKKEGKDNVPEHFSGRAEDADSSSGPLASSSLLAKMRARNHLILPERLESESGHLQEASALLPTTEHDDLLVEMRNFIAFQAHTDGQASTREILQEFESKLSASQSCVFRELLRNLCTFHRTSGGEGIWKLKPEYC
inactive: [1] 0.013 | [2] -0.025 | [3] -0.018 | [4] -0.008 | [5] 0.151

ETNK1 (UniProt Q9HBU6)
inactive: [1] 0 | [2] 0.044 | [3] 0.071 | [4] -0.092 | [5] 0.022

DNTTIP2 (UniProt Q5QJE6)
inactive: [1] -0.068 | [2] -0.117 | [3] -0.021 | [4] 0.087 | [5] 0.132
